# PubChem BioAssay (NCATS)
# Records with an inconclusive call do not appear. Active and inactive are the calls of the source. Calls follow the shape of the dose curve; as a rule, active = well fitted inhibition curve with a large enough effect; inconclusive = small, poorly fitted or top-dose-only effect; inactive = flat fitted curve, though single readings scatter.
# Assay: Drug repurposing screens with cells derived from glioblastoma tumor samples (AID 1345199); also: nearly all actives have a fitted effect of over 40% in size
# Conditions: GBM patient neurospheres viability, ATP luminescence, 48 h
# Outline: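 Primary testing used CD133+ neurospheres from four GBM patients, seven concentrations, 48 h exposure and ATP-based viability; confirmation added three slower-growing patient lines.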
# [1] = at 46.1 µM (top of the series), tumour line C
# % is scaled to controls: 0 for no effect and ±100 for the full control effect; potency is read from the fitted curve at half-maximal effect.
SMILES,"activity, negative = cell killing [1]",Potency (tumour line A),Potency (tumour line B),"activity, negative = cell killing (at 45.9 µM (top of the series), tumour line D)",Potency (tumour line D)
CCc1ccc2c(c1)N(CC(C)CN(C)C)c1ccccc1S2 (centres undefined),11.1% (inactive),4.47 µM (active),25.1 µM (active),–,–
O=S(=O)(O)c1ccc2c(N=Nc3ccc(S(=O)(=O)O)c4ccccc34)c(O)c(S(=O)(=O)O)cc2c1,-9.01% (inactive),–,–,-24.2% (inactive),–
CN1CCC(CN2c3ccccc3Sc3ccccc32)C1 (centres undefined),0.543% (inactive),7.08 µM (active),35.5 µM (active),–,17.8 µM (active)
